Reference: the supplement of paper PMC10849652
Targets with a hit are over-represented here; the source holds about 8,800 in all. About 0.5% of all pairs of compound and target were hits. A number with no mark means an inactive call.

How the values were obtained:
Experiment in all cases: log2 fold change, soluble protein after heating vs DMSO (PISA); higher = thermal stabilisation; K562 lysate, 10 uM; active = over 0.2 and 3.5 SD of the protein, either way, in both replicates (recomputed)
vemurafenib = compound: CCCS(=O)(=O)Nc1ccc(F)c(C(=O)c2c[nH]c3ncc(-c4ccc(Cl)cc4)cc23)c1F [vemurafenib]
Summary of the method: (§1)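 Thermal stability, expressed as log-two fold change relative to solvent controls, is given from duplicates. Crude K562 extract in PBS pH 7.4 with 1 mM MgCl2, at 1 mg/mL protein, was treated with 10 μM compound for 30 min and heated in aliquots for 3 min across 48°C-58°C. After pooling, adjustment to 0.5% NP-40 at 4°C and centrifugation at 21,000xg for 90 min, supernatant protein was measured by TMTpro 16plex LC-MS/MS with channel sums equalised.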

[1] = compound: CCCS(=O)(=O)Nc1ccc(F)c(C(=O)c2c[nH]c3ncc(Cl)cc23)c1F
Summary of the method: as §1

barasertib = compound: CCN(CCCOc1ccc2c(Nc3cc(CC(=O)Nc4cccc(F)c4)[nH]n3)ncnc2c1)CCOP(=O)(O)O [barasertib]
Summary of the method: as §1

[2] = compound: CC[C@@H]1C(=O)N(C)c2cnc(Nc3ccc(C(=O)NC4CCN(C)CC4)cc3OC)nc2N1C1CCCC1
Summary of the method: as §1

volasertib = compound: CC[C@@H]1C(=O)N(C)c2cnc(Nc3ccc(C(=O)N[C@H]4CC[C@H](N5CCN(CC6CC6)CC5)CC4)cc3OC)nc2N1C(C)C [volasertib]
Summary of the method: as §1

[3] = compound: CCn1c(C(=O)N(C2CC2)C2CC2)cc2c3c(ncn3C)c(Nc3cc(C)n(C)n3)nc21
Summary of the method: as §1

[4] = compound: CCn1cc(-c2ccnc3[nH]c(-c4cccc(CN(C)C)c4)cc23)c(-c2ccc(NC(=O)N(C)C)cc2)n1
Summary of the method: as §1

[5] = compound: CN1CCC(CNc2ccc3ncc(-c4cccc(OC(F)(F)F)c4)n3n2)CC1
Summary of the method: as §1

saracatinib = compound: CN1CCN(CCOc2cc(OC3CCOCC3)c3c(Nc4c(Cl)ccc5c4OCO5)ncnc3c2)CC1 [saracatinib]
Summary of the method: as §1

sotrastaurin = compound: CN1CCN(c2nc(C3=C(c4c[nH]c5ccccc45)C(=O)NC3=O)c3ccccc3n2)CC1 [sotrastaurin]
Summary of the method: as §1

Chain of UniProt Q8IWY9 (Q8IWY9 whole entry, looked up): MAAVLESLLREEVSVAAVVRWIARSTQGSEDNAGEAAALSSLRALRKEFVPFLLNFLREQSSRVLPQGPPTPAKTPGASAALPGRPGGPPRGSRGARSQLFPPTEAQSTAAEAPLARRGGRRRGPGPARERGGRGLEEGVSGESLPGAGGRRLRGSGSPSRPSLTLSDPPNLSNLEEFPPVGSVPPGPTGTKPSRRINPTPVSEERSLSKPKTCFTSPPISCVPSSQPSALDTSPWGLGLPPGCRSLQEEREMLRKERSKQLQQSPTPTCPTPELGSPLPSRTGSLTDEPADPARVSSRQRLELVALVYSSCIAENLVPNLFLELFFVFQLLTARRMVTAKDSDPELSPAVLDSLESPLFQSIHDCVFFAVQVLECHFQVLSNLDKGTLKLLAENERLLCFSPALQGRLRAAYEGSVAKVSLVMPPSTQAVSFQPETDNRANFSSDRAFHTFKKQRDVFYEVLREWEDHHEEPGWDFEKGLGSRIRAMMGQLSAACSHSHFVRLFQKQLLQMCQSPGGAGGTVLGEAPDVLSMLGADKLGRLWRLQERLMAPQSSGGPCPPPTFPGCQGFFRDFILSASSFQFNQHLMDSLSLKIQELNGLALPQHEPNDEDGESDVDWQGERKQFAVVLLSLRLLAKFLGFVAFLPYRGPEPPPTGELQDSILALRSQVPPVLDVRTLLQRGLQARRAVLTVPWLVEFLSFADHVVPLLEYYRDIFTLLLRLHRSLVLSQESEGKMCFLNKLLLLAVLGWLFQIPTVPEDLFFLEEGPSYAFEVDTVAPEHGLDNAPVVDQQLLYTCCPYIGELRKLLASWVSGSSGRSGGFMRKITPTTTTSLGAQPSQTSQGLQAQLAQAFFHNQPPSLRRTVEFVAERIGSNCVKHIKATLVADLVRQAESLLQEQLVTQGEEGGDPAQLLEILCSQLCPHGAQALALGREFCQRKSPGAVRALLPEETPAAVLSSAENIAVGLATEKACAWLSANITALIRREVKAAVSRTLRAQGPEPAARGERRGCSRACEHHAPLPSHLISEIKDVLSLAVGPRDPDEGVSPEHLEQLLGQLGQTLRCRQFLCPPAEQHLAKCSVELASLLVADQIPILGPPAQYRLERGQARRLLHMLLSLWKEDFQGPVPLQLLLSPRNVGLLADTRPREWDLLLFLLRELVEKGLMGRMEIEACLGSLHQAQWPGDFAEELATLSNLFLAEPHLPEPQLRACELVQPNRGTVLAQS
Chain of UniProt Q96B23 (Q96B23 whole entry, looked up): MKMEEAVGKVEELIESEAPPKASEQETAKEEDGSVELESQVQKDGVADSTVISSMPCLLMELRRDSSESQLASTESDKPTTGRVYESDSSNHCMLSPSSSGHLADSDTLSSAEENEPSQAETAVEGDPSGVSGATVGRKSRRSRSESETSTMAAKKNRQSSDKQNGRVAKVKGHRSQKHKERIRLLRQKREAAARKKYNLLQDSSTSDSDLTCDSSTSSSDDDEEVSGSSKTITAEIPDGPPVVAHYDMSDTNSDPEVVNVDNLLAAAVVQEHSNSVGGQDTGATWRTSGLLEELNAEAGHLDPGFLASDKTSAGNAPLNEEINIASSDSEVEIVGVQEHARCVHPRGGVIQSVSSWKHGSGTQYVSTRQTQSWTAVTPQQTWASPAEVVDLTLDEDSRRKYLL
Chain of UniProt O95429 (O95429 whole entry, looked up): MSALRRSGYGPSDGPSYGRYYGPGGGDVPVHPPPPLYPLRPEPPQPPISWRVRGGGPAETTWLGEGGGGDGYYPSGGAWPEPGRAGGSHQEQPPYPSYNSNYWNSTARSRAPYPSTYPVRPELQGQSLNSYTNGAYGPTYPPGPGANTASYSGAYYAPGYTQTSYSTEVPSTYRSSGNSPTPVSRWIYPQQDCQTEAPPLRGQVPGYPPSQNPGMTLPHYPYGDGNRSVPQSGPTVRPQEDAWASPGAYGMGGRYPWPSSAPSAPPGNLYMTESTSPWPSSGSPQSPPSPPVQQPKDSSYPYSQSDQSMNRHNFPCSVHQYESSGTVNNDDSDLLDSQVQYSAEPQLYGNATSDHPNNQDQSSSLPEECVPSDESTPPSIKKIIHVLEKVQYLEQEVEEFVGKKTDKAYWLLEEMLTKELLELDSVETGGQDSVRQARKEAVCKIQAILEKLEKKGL
Chain of UniProt Q96RR4 (Q96RR4 whole entry, looked up): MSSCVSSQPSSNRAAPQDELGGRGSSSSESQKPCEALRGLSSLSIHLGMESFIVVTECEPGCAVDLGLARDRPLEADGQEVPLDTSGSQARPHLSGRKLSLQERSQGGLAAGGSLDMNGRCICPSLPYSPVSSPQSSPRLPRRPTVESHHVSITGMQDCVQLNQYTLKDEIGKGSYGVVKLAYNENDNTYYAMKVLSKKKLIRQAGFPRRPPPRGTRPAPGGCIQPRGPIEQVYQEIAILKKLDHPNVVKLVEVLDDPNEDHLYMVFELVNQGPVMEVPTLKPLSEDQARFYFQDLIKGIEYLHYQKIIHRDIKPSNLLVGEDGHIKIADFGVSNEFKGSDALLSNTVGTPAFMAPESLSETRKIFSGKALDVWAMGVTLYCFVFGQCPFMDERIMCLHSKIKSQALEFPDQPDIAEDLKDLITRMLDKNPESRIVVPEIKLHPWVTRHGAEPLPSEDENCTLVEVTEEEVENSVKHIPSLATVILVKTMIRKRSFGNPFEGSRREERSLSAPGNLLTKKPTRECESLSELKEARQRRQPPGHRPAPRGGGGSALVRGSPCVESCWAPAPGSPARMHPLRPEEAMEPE
Chain of UniProt Q8N163 (Q8N163 whole entry, looked up): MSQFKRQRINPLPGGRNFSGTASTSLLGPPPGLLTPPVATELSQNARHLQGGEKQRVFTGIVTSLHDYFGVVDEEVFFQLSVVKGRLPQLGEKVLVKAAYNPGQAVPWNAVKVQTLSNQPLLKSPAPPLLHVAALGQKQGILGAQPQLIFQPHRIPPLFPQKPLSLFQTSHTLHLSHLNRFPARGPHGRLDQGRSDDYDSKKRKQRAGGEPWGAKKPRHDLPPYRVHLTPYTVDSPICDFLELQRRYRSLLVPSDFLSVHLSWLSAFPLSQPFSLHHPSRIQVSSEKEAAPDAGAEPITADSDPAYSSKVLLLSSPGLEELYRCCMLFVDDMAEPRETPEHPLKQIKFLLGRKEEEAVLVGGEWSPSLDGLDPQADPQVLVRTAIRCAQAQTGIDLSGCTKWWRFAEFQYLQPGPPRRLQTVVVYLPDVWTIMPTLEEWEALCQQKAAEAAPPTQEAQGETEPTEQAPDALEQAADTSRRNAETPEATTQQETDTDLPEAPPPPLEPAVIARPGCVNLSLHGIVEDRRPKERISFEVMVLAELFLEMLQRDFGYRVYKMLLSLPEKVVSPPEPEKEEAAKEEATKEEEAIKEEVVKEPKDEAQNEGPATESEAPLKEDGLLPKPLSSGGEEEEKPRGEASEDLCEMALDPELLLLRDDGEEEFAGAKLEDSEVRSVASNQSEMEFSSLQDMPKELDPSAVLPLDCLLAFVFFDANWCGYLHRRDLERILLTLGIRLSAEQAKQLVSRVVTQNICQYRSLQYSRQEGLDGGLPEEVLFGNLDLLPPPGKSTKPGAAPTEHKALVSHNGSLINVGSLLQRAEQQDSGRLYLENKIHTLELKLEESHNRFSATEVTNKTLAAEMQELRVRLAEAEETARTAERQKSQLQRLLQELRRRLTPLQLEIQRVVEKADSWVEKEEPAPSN
Chain of UniProt P04632 (P04632 whole entry, looked up): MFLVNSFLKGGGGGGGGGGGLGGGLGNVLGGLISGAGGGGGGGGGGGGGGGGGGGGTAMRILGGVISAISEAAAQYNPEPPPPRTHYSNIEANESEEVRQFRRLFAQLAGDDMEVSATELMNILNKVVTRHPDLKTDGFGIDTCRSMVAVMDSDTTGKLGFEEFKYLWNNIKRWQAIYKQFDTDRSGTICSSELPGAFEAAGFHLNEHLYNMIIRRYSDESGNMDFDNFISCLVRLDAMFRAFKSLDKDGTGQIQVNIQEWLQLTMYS
Chain of UniProt Q9NXV6 (Q9NXV6 whole entry, looked up): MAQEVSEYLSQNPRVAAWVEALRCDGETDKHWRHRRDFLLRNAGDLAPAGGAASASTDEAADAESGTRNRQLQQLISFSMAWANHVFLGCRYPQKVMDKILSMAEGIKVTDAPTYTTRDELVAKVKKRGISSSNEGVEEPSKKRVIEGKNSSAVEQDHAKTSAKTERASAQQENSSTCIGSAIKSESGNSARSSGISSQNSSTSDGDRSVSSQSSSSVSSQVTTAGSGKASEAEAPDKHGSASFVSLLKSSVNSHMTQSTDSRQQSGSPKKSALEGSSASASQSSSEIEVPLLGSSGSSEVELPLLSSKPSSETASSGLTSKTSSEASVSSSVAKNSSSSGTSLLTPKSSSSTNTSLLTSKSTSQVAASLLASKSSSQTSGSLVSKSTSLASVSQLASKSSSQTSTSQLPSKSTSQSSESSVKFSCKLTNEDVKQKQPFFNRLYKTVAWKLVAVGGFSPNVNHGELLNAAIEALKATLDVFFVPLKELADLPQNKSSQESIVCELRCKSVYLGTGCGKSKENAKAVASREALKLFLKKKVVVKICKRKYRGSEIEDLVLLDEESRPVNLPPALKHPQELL
Chain of UniProt P08962 (P08962 whole entry, looked up): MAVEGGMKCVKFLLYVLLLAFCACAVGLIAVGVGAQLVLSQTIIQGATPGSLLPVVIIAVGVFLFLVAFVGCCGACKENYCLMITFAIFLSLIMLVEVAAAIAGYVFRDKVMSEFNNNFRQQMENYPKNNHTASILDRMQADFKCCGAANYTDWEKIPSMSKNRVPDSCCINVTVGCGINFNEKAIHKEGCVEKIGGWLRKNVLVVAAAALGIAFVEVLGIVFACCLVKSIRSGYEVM
Chain of UniProt Q7L2Z9 (Q7L2Z9 whole entry, looked up): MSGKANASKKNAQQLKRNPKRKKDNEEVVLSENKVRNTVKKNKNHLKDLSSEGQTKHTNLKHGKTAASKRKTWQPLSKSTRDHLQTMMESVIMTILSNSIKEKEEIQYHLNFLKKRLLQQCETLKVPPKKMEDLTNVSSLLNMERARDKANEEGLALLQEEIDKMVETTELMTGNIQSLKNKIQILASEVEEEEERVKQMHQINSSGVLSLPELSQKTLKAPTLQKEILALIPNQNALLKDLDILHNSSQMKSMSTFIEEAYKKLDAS

Row | Target | log2 fold change (vemurafenib) | log2 fold change [1] | log2 fold change (barasertib) | log2 fold change [2] | log2 fold change (volasertib) | log2 fold change [3] | log2 fold change [4] | log2 fold change [5] | log2 fold change (saracatinib) | log2 fold change (sotrastaurin)
1 | CAPNS1 (UniProt P04632) | -0.032 | 0.021 | 0.11 | -0.027 | 0.04 | -0.006 | -0.334 (active) | 0.07 | 0.003 | -0.012
2 | CDKN2AIP (UniProt Q9NXV6) | 0.017 | 0.022 | -0.028 | 0.082 | -0.008 | -0.026 | -0.049 | 0.03 | -0.004 | 0.01
3 | CDAN1 (UniProt Q8IWY9) | -0.047 | 0.004 | 0.014 | -0.093 | -0.034 | 0.031 | -0.03 | -0.012 | 0.002 | -0.005
4 | C18orf25 isoform 2 (UniProt Q96B23) | -0.01 | 0.027 | -0.034 | 0.067 | -0.021 | -0.047 | -0.234 | 0.037 | -0.037 | –
5 | CHCHD4 isoform 2 (UniProt Q8N4Q1) | 0.144 | 0.015 | 0.109 | 0.072 | 0.057 | -0.1 | -0.415 (active) | 0.228 | 0.05 | -0.007
6 | CDC42EP4 (UniProt Q9H3Q1) | 0.01 | -0.01 | 0.013 | 0.162 | 0.013 | -0.04 | -0.021 | 0.042 | -0.064 | -0.012
7 | CAPN15 (UniProt O75808) | 0.04 | -0.046 | 0.077 | -0.007 | 0.027 | 0.013 | 0.037 | 0.016 | 0.032 | -0.091
8 | CENPQ (UniProt Q7L2Z9) | 0.069 | -0.167 | 0.038 | -0.023 | -0.115 | -0.084 | -0.44 (active) | 0.095 | 0.033 | 0.023
9 | CHD5 (UniProt Q8TDI0) | -0.034 | 0.022 | 0.034 | 0.165 | -0.028 | -0.026 | 0.051 | -0.019 | 0.026 | 0.026
10 | BAG4 (UniProt O95429) | -0.055 | 0 | 0.048 | 0.004 | -0.003 | 0.036 | -0.037 | 0.102 | 0.018 | -0.043
11 | CD63 (UniProt P08962) | -0.079 | 0.084 | 0.037 | -0.036 | 0.023 | -0.011 | -0.593 (active) | 0.175 | 0.073 | 0.057
12 | CCDC22 (UniProt O60826) | -0.054 | 0.026 | 0.052 | -0.053 | -0.013 | 0.026 | -0.027 | -0.01 | 0.01 | 0.028
13 | CAMKK2 (UniProt Q96RR4) | -0.07 | -0.026 | 0.003 | 0.176 | 0.075 | 0.057 | 0.003 | 0.002 | -0.017 | 0.069
14 | CCAR2 (UniProt Q8N163) | -0.007 | -0.004 | -0.047 | -0.01 | -0.031 | 0.01 | -0.057 | 0.032 | -0.002 | 0.007
15 | CDC123 (UniProt O75794) | -0.052 | 0.014 | 0.04 | -0.12 | -0.05 | 0.032 | 0.018 | -0.021 | 0.012 | 0.013
